From PubChem BioAssay (NCATS)
Records with an inconclusive call do not appear. A call without a number means that no potency is given here. The source made the active and inactive calls. Unless noted, calls come from the whole dose curve.

What was measured:
[1] = target: Bile acid receptor (Homo sapiens) (UniProt Q96RI1); experiment: qHTS assay for small molecule antagonists of farnesoid X receptor signaling (AID 588526)
Method in brief: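 Concentration-response titrations were fitted to the Hill equation for half-maximal inhibition and maximal response, with data normalised to 50 uM chenodeoxycholic acid and DMSO control wells. Cells: FXR-UAS-bla HEK293T, dialyzed FBS.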

[2] = target: Glucocorticoid receptor (Homo sapiens) (UniProt P04150); experiment: qHTS assay for small molecule agonists of glucocorticoid receptor signaling (AID 588532; active = well fitted curve in the direction sought with a large enough effect in the signal ratio, with a control signal flat; the % refers to the signal ratio); details: HeLa MMTV-bla, beta-lactamase ratio, agonist, 18 h; stronger effect = higher value; percent of dexamethasone control, DMSO zero
Chain of Glucocorticoid receptor (Homo sapiens) (P04150 whole entry, looked up): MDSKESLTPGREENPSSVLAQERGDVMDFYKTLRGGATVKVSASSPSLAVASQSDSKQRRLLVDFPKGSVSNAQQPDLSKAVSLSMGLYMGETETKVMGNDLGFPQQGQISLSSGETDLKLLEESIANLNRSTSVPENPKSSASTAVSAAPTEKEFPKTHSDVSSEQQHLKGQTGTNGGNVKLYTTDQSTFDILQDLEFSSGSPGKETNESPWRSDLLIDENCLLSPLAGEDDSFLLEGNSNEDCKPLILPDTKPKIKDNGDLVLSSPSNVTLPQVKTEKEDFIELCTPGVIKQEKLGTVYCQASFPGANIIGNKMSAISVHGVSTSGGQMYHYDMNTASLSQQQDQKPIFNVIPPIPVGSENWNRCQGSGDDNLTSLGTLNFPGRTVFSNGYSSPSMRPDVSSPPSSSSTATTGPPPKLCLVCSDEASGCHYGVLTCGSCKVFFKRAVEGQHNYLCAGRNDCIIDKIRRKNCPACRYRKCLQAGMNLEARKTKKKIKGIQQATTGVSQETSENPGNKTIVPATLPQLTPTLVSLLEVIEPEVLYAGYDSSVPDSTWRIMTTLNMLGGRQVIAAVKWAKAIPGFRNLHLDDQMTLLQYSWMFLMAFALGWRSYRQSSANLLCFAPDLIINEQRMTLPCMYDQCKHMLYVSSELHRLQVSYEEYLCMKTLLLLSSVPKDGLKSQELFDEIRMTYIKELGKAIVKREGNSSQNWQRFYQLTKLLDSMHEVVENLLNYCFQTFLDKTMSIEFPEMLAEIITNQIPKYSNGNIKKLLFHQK
Method in brief: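 Titration series, up to 92 uM, applied to GRE-bla HeLa cells for 18 h at 37 C. Detection by CCF4 FRET substrate after 2 h at RT.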

[3] = target: Glucocorticoid receptor (Homo sapiens) (UniProt P04150); experiment: qHTS assay for small molecule antagonists of glucocorticoid receptor signaling (AID 588533; active = well fitted inhibition curve with a large enough effect in the signal ratio, with a control signal flat, not every such curve was filed as active; the % refers to the signal ratio;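 note: cells stimulated with 2 nM dexamethasone as agonist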)
Method in brief: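 Antagonist-mode qHTS: compound titrations added to GRE-bla HeLa cells, then dexamethasone 2 nM final; 18 h, 37 C. CCF4 FRET fluorescence normalized to dexamethasone and DMSO; IC50 from Hill fit.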

[4] = qHTS assay for small molecule antagonists of peroxisome proliferator-activated receptor delta signaling (AID 588535; active = well fitted inhibition curve with a large enough effect in the signal ratio, with a control signal flat, not every such curve was filed as active; the % refers to the signal ratio;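 for max response: cells co-treated with a PPAR-delta agonist as stimulator during compound exposure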); details: HEK293T PPARd-UAS-bla, beta-lactamase FRET ratio, 18 h; 460 nm channel
Method in brief: (§1)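 Compounds tested in titration on PPAR-delta-UAS-bla HEK293T cells grown in charcoal/dextran-stripped serum (2%); beta-lactamase activity read via CCF4 emission at 460 and 530 nm.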

[5] = target: Peroxisome proliferator-activated receptor gamma (Homo sapiens) (UniProt P37231); experiment: qHTS assay for small molecule agonists of peroxisome proliferator-activated receptor gamma signaling (AID 588536; active = well fitted curve in the direction sought with a large enough effect in the signal ratio, with a control signal flat, not every such curve was filed as active; the % refers to the signal ratio)
Chain of Peroxisome proliferator-activated receptor gamma (Homo sapiens) (P37231 whole entry, looked up): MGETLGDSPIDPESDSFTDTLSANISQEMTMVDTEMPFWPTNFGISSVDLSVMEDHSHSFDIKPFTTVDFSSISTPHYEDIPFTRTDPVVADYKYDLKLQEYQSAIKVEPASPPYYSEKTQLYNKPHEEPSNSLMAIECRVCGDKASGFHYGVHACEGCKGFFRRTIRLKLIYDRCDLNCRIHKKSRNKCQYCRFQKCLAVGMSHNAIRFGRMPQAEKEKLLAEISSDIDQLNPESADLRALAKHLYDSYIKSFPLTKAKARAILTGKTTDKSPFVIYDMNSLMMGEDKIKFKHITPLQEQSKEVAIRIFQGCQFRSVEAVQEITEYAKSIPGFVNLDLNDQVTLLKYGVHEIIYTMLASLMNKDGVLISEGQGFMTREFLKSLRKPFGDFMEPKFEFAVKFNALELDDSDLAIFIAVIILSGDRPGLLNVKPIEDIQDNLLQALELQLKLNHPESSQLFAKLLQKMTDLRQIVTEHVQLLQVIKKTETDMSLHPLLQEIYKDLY
Method in brief: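 This is an agonist-mode beta-lactamase reporter assay in HEK293 PPAR-gamma-UAS-bla cells with 1% charcoal/dextran FBS. Compound titrations ran 16 h at 37 C before CCF4 detection. EC50 and efficacy are Hill fits scaled to 2 uM rosiglitazone (100%) and DMSO basal.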

[6] = target: Peroxisome proliferator-activated receptor gamma (Homo sapiens) (UniProt P37231); experiment: qHTS assay for small molecule antagonists of peroxisome proliferator-activated receptor gamma signaling (AID 588537; active = well fitted inhibition curve with a large enough effect in the signal ratio, with a control signal flat, not every such curve was filed as active; the % refers to the signal ratio;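 note: reporter cells co-stimulated with 50 nM rosiglitazone agonist during compound treatment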)
Method in brief: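 HEK293 cells, PPAR-gamma-UAS-bla, 3000/well. Pre-incubation 6-6.5 h, 37 C. Compound titration with rosiglitazone 50 nM final, 16 h. CCF4 dye, 2 h RT, dual-emission fluorescence.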

[7] = target: Vitamin D3 receptor (Homo sapiens) (UniProt P11473); experiment: qHTS assay for small molecule antagonists of vitamin D receptor signaling (AID 588541);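 note: receptor activated by calcitriol during compound treatment; series mostly up to about 77 µM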
Chain of Vitamin D3 receptor (Homo sapiens) (P11473 whole entry, looked up): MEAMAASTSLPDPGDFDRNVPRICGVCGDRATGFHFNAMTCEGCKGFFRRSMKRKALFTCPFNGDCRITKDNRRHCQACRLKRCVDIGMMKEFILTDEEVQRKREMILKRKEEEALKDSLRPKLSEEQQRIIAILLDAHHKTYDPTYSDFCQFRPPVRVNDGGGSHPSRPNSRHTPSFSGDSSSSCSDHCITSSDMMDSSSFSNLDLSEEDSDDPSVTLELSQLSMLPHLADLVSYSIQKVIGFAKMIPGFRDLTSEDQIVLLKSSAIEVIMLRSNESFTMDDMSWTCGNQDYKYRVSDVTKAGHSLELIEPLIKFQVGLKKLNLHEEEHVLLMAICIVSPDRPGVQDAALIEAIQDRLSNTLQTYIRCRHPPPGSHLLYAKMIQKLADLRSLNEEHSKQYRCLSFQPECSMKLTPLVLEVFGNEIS
Method in brief: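 VDR-UAS-bla HEK293T cells (2000/well, 2% charcoal-stripped FBS) were treated with titrated compounds plus 1-alpha,25-dihydroxyvitamin D3 (50 nM or 3 nM final) for 16 h at 37 C. CCF4 beta-lactamase fluorescence was read; Hill fits gave IC50.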

[8] = target: Vitamin D3 receptor (Homo sapiens) (UniProt P11473); experiment: qHTS assay for small molecule agonists of vitamin D receptor signaling (AID 588543)
Method in brief: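 Agonist-mode beta-lactamase reporter: HEK293T VDR-UAS-bla cells in charcoal-stripped 2% FBS, compound series 16 h 37 C, CCF4 2 h RT. EC50 from Hill fit, scaled against DMSO and 50 nM calcitriol control.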

[9] = qHTS assay for small molecule agonists of retinoid X receptor alpha signaling (AID 588544); details: HEK293T RXRa-UAS-bla, beta-lactamase reporter, 18 h; 530 nm emission
[10] = target: Retinoic acid receptor RXR-alpha (Homo sapiens) (UniProt P19793); experiment: as above
Chain of Retinoic acid receptor RXR-alpha (Homo sapiens) (P19793 whole entry, looked up): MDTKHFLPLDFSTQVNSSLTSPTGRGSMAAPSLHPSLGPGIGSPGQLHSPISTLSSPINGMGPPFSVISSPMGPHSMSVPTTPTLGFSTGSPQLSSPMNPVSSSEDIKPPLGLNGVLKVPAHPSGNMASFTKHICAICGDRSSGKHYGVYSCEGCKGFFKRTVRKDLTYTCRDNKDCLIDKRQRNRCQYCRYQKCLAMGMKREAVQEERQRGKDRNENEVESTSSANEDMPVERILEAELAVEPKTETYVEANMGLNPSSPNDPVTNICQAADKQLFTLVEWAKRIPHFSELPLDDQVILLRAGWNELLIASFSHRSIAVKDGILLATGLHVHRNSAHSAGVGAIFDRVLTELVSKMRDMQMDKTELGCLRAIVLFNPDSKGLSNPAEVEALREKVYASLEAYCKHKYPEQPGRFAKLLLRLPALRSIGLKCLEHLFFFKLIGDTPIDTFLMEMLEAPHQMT

[11] = target: Thyroid hormone receptor beta (Homo sapiens) (UniProt P10828); experiment: qHTS assay for small molecule agonists of thyroid hormone receptor beta signaling (AID 588545)
Chain of Thyroid hormone receptor beta (Homo sapiens) (P10828 whole entry, looked up): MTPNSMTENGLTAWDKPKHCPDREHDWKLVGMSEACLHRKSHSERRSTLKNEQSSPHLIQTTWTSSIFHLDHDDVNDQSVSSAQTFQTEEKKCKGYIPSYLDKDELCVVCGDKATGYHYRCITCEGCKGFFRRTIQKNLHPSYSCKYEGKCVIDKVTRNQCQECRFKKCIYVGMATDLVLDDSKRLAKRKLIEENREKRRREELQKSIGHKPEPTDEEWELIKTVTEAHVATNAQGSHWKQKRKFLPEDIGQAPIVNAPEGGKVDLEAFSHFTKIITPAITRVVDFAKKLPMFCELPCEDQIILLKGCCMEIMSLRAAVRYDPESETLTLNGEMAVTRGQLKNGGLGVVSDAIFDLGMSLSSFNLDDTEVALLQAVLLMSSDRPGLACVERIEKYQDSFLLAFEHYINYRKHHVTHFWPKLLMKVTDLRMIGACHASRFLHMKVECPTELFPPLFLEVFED
Method in brief: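 Efficacy and EC50 values derive from Hill fits of qHTS titration data, normalized to 10 nM T3 and DMSO-only wells. HEK 293 reporter cells were stimulated for 18 hrs at 37 C, with beta-lactamase activity measured by CCF4 fluorescence.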

[12] = qHTS assay for small molecule antagonists of retinoid X receptor alpha signaling (AID 588546; active = well fitted inhibition curve with a large enough effect in the signal ratio, with a control signal flat, not every such curve was filed as active; the % refers to the signal ratio;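 note: cells stimulated with 9-cis-retinoic acid as agonist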); details: HEK293T RXRa-UAS-bla, beta-lactamase ratio, antagonist mode; measured here: W530 green channel, cytotoxicity proxy
Method in brief: (§2)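 Beta-lactamase reporter inhibition, read as CCF4 fluorescence ratio (ex 405, em 460/530 nm) after 2 h at RT. HEK293T UAS-bla cells, 2500/well, were stimulated with 9-cis-RA at 500 or 100 nM final alongside test compound for 18 h at 37 C.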

[13] = target: Retinoic acid receptor RXR-alpha (Homo sapiens) (UniProt P19793); experiment: as above; details: HEK293T RXRa-UAS-bla, beta-lactamase ratio, antagonist mode
Method in brief: as §2

[14] = target: Thyroid hormone receptor beta (Homo sapiens) (UniProt P10828); experiment: qHTS assay for small molecule antagonists of thyroid hormone receptor beta signaling (AID 588547; active = well fitted inhibition curve with a large enough effect in the signal ratio, with a control signal flat, not every such curve was filed as active; the % refers to the signal ratio;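 note: cells stimulated with 0.4 nM T3 agonist during compound exposure; series mostly up to about 77 µM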); details: TR-UAS-bla HEK293, beta-lactamase ratio, antagonist mode, 18 h
Method in brief: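 TR-UAS-bla GripTite HEK293 cells in 2% charcoal/dextran FBS medium were preincubated 4 h at 37 C, given compound (0.59 nM to 92 uM) plus 0.4 nM T3 (final) for 18 h, then CCF4 for 2 h at RT; Hill fit gave IC50.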

[15] = qHTS assay for small molecule agonists of the antioxidant response element (ARE) signaling pathway (AID 651741; active = well fitted activation curve with a large enough effect in the signal ratio; the % refers to the signal ratio; note: potency is the fitted concentration of half-maximal effect)
Method in brief: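 Beta-lactamase reporter expression driven by the antioxidant response element in HepG2 cells was detected by fluorescence with LiveBLAzer B/G FRET substrate (2 h, room temperature) following 16 h compound treatment at 37 C.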

[16] = qHTS assay for small molecule activators of the nuclear factor-kappa B (NF-kB) signaling pathway (AID 651749; active = well fitted activation curve with a large enough effect in the signal ratio; the % refers to the signal ratio; note: series mostly up to about 77 µM); details: NF-kB-bla ME-180 cells, beta-lactamase FRET ratio, 16 h; stronger effect = higher value
Method in brief: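 Beta-lactamase reporter expression, controlled by NF-kB response elements in ME-180 cells, was quantified fluorometrically via FRET disruption; cells at 2,000/well had been incubated with 23 nL test compound for 16 hr.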

[17] = target: Peroxisome proliferator-activated receptor delta (Homo sapiens) (UniProt Q03181); experiment: qHTS assay for small molecule antagonists of peroxisome proliferator-activated receptor delta signaling (AID 588535);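 for max response: cells co-treated with a PPAR-delta agonist as stimulator during compound exposure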
Chain of Peroxisome proliferator-activated receptor delta (Homo sapiens) (Q03181 whole entry, looked up): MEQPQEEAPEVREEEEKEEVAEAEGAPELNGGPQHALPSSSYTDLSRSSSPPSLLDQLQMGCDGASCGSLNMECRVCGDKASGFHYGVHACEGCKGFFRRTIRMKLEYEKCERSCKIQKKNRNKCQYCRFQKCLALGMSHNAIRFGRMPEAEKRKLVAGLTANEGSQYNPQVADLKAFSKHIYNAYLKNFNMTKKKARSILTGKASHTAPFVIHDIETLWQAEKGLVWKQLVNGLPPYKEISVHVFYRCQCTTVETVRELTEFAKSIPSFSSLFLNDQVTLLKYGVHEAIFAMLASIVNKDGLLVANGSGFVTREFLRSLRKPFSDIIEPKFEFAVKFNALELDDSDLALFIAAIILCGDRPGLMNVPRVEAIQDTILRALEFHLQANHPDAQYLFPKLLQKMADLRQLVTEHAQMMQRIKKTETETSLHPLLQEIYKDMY
Method in brief: as §1

[18] = target: Voltage-gated inwardly rectifying potassium channel KCNH2 (Homo sapiens) (UniProt Q12809); experiment: qHTS Assay for Small Molecule Inhibitors of the Human hERG Channel Activity (AID 588834; active = well fitted inhibition curve with a large enough effect;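 note: top concentration of the series differs between compounds; lower thallium flux fluorescence means stronger hERG block; nearly all actives have a fitted effect of over 50% in size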)
Chain of Voltage-gated inwardly rectifying potassium channel KCNH2 (Homo sapiens) (Q12809 whole entry, looked up): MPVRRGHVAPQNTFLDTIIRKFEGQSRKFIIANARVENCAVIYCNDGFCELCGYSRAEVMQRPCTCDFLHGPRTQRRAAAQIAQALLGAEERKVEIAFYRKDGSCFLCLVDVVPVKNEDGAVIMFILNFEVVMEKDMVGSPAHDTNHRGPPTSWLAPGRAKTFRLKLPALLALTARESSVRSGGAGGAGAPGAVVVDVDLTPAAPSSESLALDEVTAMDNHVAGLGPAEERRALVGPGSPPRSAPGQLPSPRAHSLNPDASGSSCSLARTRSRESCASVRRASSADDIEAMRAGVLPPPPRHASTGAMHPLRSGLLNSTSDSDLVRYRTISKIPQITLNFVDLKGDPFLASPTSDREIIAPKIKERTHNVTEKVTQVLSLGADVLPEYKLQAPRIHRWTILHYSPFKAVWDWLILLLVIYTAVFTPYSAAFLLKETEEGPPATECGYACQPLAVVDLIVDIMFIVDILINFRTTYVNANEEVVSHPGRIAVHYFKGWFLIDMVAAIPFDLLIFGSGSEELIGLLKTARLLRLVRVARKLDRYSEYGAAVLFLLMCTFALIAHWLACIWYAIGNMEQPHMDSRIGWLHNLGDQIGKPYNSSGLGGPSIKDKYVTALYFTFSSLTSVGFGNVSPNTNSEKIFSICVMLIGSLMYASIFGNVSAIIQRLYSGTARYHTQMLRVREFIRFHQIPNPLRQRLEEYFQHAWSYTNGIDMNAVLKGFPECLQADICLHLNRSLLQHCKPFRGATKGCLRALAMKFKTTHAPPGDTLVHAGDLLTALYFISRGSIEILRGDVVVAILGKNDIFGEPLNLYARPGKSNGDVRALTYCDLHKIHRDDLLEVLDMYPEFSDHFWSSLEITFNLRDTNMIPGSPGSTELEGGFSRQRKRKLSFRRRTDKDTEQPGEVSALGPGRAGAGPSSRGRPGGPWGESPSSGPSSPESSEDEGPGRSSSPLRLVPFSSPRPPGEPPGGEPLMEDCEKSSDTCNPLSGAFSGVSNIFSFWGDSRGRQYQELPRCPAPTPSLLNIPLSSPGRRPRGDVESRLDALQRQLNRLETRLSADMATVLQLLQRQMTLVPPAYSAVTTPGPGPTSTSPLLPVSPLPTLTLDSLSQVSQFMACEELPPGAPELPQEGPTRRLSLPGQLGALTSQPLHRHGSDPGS
Method in brief: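 hERG block measured as reduced thallium-dye (FluxOR) fluorescence after stimulation buffer addition, read over 2 min. Cells were hERG-BacMam-transduced U2OS exposed to compound ~10 min […]; concentration-response fitted with Hill equation for AC50.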

[19] = qHTS assay for small molecule activators of the p53 signaling pathway (AID 651743; active = well fitted activation curve with a large enough effect in the signal ratio, not every such curve was filed as active; the % refers to the signal ratio; note: series mostly up to about 92 µM); details: HCT-116 p53RE-bla, beta-lactamase FRET ratio, 16 h; stronger effect = higher value
Method in brief: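 Here HCT-116 cells with an integrated p53-responsive beta-lactamase gene were incubated with compounds (16 hours, 37 C) after a 5-hour plating period; beta-lactamase activity was detected as fluorescence intensity via B/G FRET substrate.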

Chain of Bile acid receptor (Homo sapiens) (Q96RI1 whole entry, looked up): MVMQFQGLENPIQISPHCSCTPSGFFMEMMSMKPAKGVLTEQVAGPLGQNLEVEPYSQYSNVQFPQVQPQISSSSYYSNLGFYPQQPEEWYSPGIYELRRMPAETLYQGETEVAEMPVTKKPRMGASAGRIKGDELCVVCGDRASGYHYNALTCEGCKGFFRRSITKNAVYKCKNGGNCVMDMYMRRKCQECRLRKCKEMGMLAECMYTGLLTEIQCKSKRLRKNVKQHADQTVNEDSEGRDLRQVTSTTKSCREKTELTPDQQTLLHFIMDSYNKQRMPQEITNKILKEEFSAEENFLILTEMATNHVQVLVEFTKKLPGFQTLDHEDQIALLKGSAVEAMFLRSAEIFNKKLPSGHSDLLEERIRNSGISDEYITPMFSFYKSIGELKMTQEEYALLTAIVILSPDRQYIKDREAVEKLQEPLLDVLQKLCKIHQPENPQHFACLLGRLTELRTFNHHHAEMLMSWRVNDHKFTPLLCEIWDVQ

SMILES	outcome [1]	activation [2]	outcome [3]	max response [4] [%]	outcome [5]	outcome [6]	outcome [7]	outcome [8]	max response [9] [%]	outcome [10]	outcome [11]	max response [12] [%]	max response [13]	activity change % (negative = inhibition) [14]	Potency [15]	activation [16]	Potency [17]	Potency [18]	activation [19]
FB(F)F	inactive	3.97% (inactive)	inactive	9.97	inactive	inactive	inactive	inactive	-9.29	inactive	inactive	16.6	-6.25% (inactive)	15.2% (inactive)	inactive	5.29% (inactive)	–	–	–
CC(O)CC(C)O (stereo not drawn)	inactive	0.893% (inactive)	inactive	7.44	inactive	–	inactive	inactive	-6.63	inactive	–	14.5	3.51% (inactive)	-2.07% (inactive)	inactive	-0.133% (inactive)	inactive	inactive	–
Nc1nc(-c2ccccc2)cs1	inactive	1.27% (inactive)	inactive	-2.19	inactive	–	inactive	inactive	-6.18	inactive	–	7.15	-5.77% (inactive)	–	37.6 µM (active)	0.279% (inactive)	inactive	inactive	–
CC(=O)OC(C)C	inactive	0.131% (inactive)	inactive	-28.9	inactive	–	inactive	inactive	0.6	inactive	inactive	7.8	7.02% (inactive)	7.16% (inactive)	inactive	–	inactive	inactive	-0.528% (inactive)
Cc1ccc(C)c(N)c1	inactive	-8.67% (inactive)	inactive	30.9	inactive	–	inactive	inactive	7.96	inactive	inactive	-10.5	21.7% (inactive)	-4.28% (inactive)	inactive	0.0574% (inactive)	inactive	inactive	-2.64% (inactive)
Nc1cccc2c(=O)[nH][nH]c(=O)c12	inactive	0.411% (inactive)	inactive	-7.57	inactive	–	–	–	-4.82	inactive	inactive	-2.09	12.7% (inactive)	-3.76% (inactive)	–	0.176% (inactive)	inactive	inactive	-2.14% (inactive)
CC(N)CN (stereo not drawn)	inactive	–	inactive	4.9	inactive	–	inactive	inactive	-2.32	inactive	inactive	-2.44	12.6% (inactive)	-4.82% (inactive)	inactive	0.0382% (inactive)	inactive	–	-0.238% (inactive)
Cc1ccc(C)o1	inactive	–	inactive	-8.16	inactive	–	inactive	inactive	16.3	inactive	inactive	5.87	-4.44% (inactive)	-3.98% (inactive)	inactive	–	inactive	inactive	-6.1% (inactive)
N#CC1(O)CCCCC1	inactive	–	inactive	12	inactive	–	inactive	inactive	4.69	inactive	inactive	-4.06	2.71% (inactive)	-16% (inactive)	inactive	-2.59% (inactive)	inactive	inactive	0.526% (inactive)
CSCCC=O	inactive	–	inactive	-13.1	inactive	–	inactive	inactive	-12.2	inactive	–	-2.47	16.4% (inactive)	–	inactive	0.77% (inactive)	inactive	inactive	-3.46% (inactive)
CCOCCO	inactive	-1.34% (inactive)	inactive	–	inactive	–	inactive	inactive	9.04	inactive	–	1.51	7.78% (inactive)	-11.8% (inactive)	inactive	-1.02% (inactive)	–	inactive	-2.61% (inactive)
COc1cccc(N)c1	inactive	1.73% (inactive)	inactive	–	–	–	inactive	inactive	15.1	inactive	inactive	–	–	-9.05% (inactive)	–	–	–	inactive	-3.72% (inactive)
O=C1CCC(=O)O1	inactive	–	inactive	24.1	inactive	–	inactive	inactive	8.02	inactive	inactive	-8.25	-2.46% (inactive)	-21.6% (inactive)	inactive	–	inactive	–	0.572% (inactive)
FC(F)(F)c1ccccc1Cl	inactive	6.11% (inactive)	–	25.6	inactive	inactive	inactive	inactive	-12.9	inactive	inactive	-4.91	-5% (inactive)	–	inactive	-0.494% (inactive)	–	inactive	1.57% (inactive)
